# Measured values reported in the supplement of paper PMC8728848.
# The full list was thinned out, with the strongest signals kept by preference.
# B1: Flo11 (Saccharomyces cerevisiae), P08640 (protein)
# chain: MQRPFLLAYLVLSLLFNSALGFPTALVPRGSSEGTSCNSIVNGCPNLDFNWHMDQQNIMQYTLDVTSVSWVQDNTYQITIHVKGKENIDLKYLWSLKIIGVTGPKGTVQLYGYNENTYLIDNPTDFTATFEVYATQDVNSCQVWMPNFQIQFEYLQGSAAQYASSWQWGTTSFDLSTGCNNYDNQGHSQTDFPGFYWNIDCDNNCGGTKSSTTTSSTSESSTTTSSTSESSTTTSSTSESSTTTSSTSESSTSSSTTAPATPTTTSCTKEKPTPPTTTSCTKEKPTPPHHDTTPCTKKKTTTSKTCTKKTTTPVPTPSSSTTESSSAPVPTPSSSTTESSSAPVTSSTTESSSAPVPTPSSSTTESSSAPVTSSTTESSSAPVTSSTTESSSAPVPTPSSSTTESSSAPVTSSTTESSSAPVTSSTTESSSAPVTSSTTESSSAPVTSSTTESSSAPVPTPSSSTTESSSAPVTSSTTESSSAPVPTPSSSTTESSSAPVTSSTTESSSAPVPTPSSSTTESSSAPAPTPSSSTTESSSAPVTSSTTESSSAPVPTPSSSTTESSSTPVTSSTTESSSAPVPTPSSSTTESSSAPVPTPSSSTTESSSAPAPTPSSSTTESSSAPVTSSTTESSSAPVPTPSSSTTESSSAPVPTPSSSTTESSSAPVPTPSSSTTESSSAPVTSSTTESSSAPVTSSTTESSSAPVPTPSSSTTESSSAPVPTPSSSTTESSSAPVPTPSSSTTESSSAPVTSSTTESSSAPVPTPSSSTTESSSAPVPTPSSSTTESSSAPVPTPSSSTTESSVAPVPTPSSSSNITSSAPSSTPFSSSTESSSVPVPTPSSSTTESSSAPVSSSTTESSVAPVPTPSSSSNITSSAPSSIPFSSTTESFSTGTTVTPSSSKYPGSQTETSVSSTTETTIVPTKTTTSVTTPSTTTITTTVCSTGTNSAGETTSGCSPKTVTTTVPTTTTTSVTTSSTTTITTTVCSTGTNSAGETTSGCSPKTITTTVPCSTSPSETASESTTTSPTTPVTTVVSTTVVTTEYSTSTKPGGEITTTFVTKNIPTTYLTTIAPTPSVTTVTNFTPTTITTTVCSTGTNSAGETTSGCSPKTVTTTVPCSTGTGEYTTEATTLVTTAVTTTVVTTESSTGTNSAGKTTTGYTTKSVPTTYVTTLAPSAPVTPATNAVPTTITTTECSAATNAAGETTSVCSAKTIVSSASAGENTAPSATTPVTTAIPTTVITTESSVGTNSAGETTTGYTTKSIPTTYITTLIPGSNGAKNYETVATATNPISIKTTSQLATTASASSVAPVVTSPSLTGPLQSASGSAVATYSVPSISSTYQGAANIKVLGNFMWLLLALPVVF
# Legend:
# Assay in all cases: glycan array binding signal (z-score within array); higher = stronger binding
# Settings in all cases: glycan notation: IUPAC condensed, linker removed
# [1] = target: Fuc(a1-2)Gal(b1-3)GalNAc(b1-3)Gal
# Summary of the method: (§1)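 From the Consortium for Functional Glycomics database, 3228 arrays were curated, keeping only those whose protein sequence was available. Binding is given as a within-array Z-score averaged across arrays sharing a protein sequence and across linkers. Negative Z-scores can be read as non-binding.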
# [2] = target: Fuc(a1-2)Gal(b1-3)GlcNAc(b1-2)Man(a1-3)[Fuc(a1-2)Gal(b1-3)GlcNAc(b1-2)Man(a1-6)]Man(b1-4)GlcNAc(b1-4)[Fuc(a1-6)]GlcNAc
# Summary of the method: as §1
# [3] = target: Fuc(a1-2)Gal(b1-4)GlcNAc(b1-3)GalNAc
# Summary of the method: as §1
# [4] = target: Fuc(a1-2)Gal(b1-4)[Fuc(a1-3)]GlcNAc(b1-3)GalNAc
# Summary of the method: as §1
# [5] = target: Fuc(a1-2)[Gal(a1-3)]Gal(b1-3)GlcNAc
# Summary of the method: as §1
# [6] = target: Fuc(a1-2)[Gal(a1-3)]Gal(b1-3)GlcNAc(b1-2)Man(a1-3)[Fuc(a1-2)[Gal(a1-3)]Gal(b1-3)GlcNAc(b1-2)Man(a1-6)]Man(b1-4)GlcNAc(b1-4)GlcNAc
# Summary of the method: as §1
# [7] = target: Fuc(a1-2)[Gal(a1-3)]Gal(b1-4)[Fuc(a1-3)]Glc
# Summary of the method: as §1
# [8] = target: Fuc(a1-2)[GalNAc(a1-3)]Gal(b1-4)GlcNAc
# Summary of the method: as §1
# Fuc(a1-4)GlcNAc = target: Fuc(a1-4)GlcNAc
# Summary of the method: as §1
# [9] = target: Gal(a1-3)Gal(b1-3)GlcNAc(b1-2)Man(a1-3)[Gal(a1-3)Gal(b1-3)GlcNAc(b1-2)Man(a1-6)]Man(b1-4)GlcNAc(b1-4)GlcNAc
# Summary of the method: as §1
# [10] = target: Gal(a1-3)Gal(b1-3)[Fuc(a1-4)]GlcNAc(b1-2)Man(a1-3)[Gal(a1-3)Gal(b1-3)[Fuc(a1-4)]GlcNAc(b1-2)Man(a1-6)]Man(b1-4)GlcNAc(b1-4)GlcNAc
# Summary of the method: as §1
# Gal(a1-4)GlcNAc = target: Gal(a1-4)GlcNAc
# Summary of the method: as §1
# Gal(a1-6)Glc = target: Gal(a1-6)Glc
# Summary of the method: as §1
# Gal(b1-3)Gal(b1-4)GlcNAc = target: Gal(b1-3)Gal(b1-4)GlcNAc
# Summary of the method: as §1
# [11] = target: Gal(b1-3)[Fuc(a1-4)]GlcNAc(b1-2)Man(a1-3)[Gal(b1-3)[Fuc(a1-4)]GlcNAc(b1-2)Man(a1-6)]Man(b1-4)GlcNAc(b1-4)GlcNAc
# Summary of the method: as §1
# [12] = target: Gal(b1-3)[Fuc(a1-4)]GlcNAc(b1-3)Gal(b1-3)[Fuc(a1-4)]GlcNAc
# Summary of the method: as §1
# [13] = target: Gal(b1-3)[GlcNAc(b1-6)]GalNAc
# Summary of the method: as §1
# [14] = target: Gal(b1-4)GlcNAc(b1-3)Gal(b1-4)[Fuc(a1-3)GlcNAc(b1-6)]Gal(b1-4)Glc
# Summary of the method: as §1
# Gal3S(b1-4)Glc = target: Gal3S(b1-4)Glc
# Summary of the method: as §1
# Gal6S(b1-4)GlcNAc6S = target: Gal6S(b1-4)GlcNAc6S
# Summary of the method: as §1
# GalNAc(b1-3)GalNAc = target: GalNAc(b1-3)GalNAc
# Summary of the method: as §1
# [15] = target: GalNAc(b1-4)GlcNAc(b1-2)Man(a1-3)[GalNAc(b1-4)GlcNAc(b1-2)Man(a1-6)]Man(b1-4)GlcNAc(b1-4)GlcNAc
# Summary of the method: as §1
# [16] = target: GlcNAc(a1-4)Gal(b1-4)GlcNAc(b1-3)Gal(b1-4)GlcNAc
# Summary of the method: as §1
# [17] = target: GlcNAc(a1-4)Gal(b1-4)GlcNAc(b1-3)Gal(b1-4)[Fuc(a1-3)]GlcNAc(b1-3)Gal(b1-4)[Fuc(a1-3)]GlcNAc
# Summary of the method: as §1
# [18] = target: GlcNAc(b1-2)Man(a1-3)[GlcNAc(b1-2)Man(a1-6)]Man(b1-4)GlcNAc(b1-4)[Fuc(a1-6)]GlcNAc
# Summary of the method: as §1
# [19] = target: GlcNAc(b1-2)[GlcNAc(b1-4)]Man(a1-3)[GlcNAc(b1-4)][GlcNAc(b1-2)[GlcNAc(b1-6)]Man(a1-6)]Man(b1-4)GlcNAc(b1-4)GlcNAc
# Summary of the method: as §1
# GlcNAc(b1-4)GlcNAc = target: GlcNAc(b1-4)GlcNAc
# Summary of the method: as §1
# [20] = target: Man(a1-2)Man(a1-2)Man(a1-3)Man
# Summary of the method: as §1
# [21] = target: Man(a1-2)Man(a1-3)[Man(a1-2)Man(a1-6)]Man
# Summary of the method: as §1
# [22] = target: Man(a1-2)Man(a1-6)[Man(a1-3)]Man(a1-6)[Man(a1-2)Man(a1-2)Man(a1-3)]Man(b1-4)GlcNAc(b1-4)GlcNAc
# Summary of the method: as §1
binder,measurement,setting,value
B1,glycan array binding signal (z-score),[1],4.03
same,glycan array binding signal (z-score),[2],0.319
same,glycan array binding signal (z-score),[3],1.35
same,glycan array binding signal (z-score),[4],5.39
same,glycan array binding signal (z-score),[5],-0.315
same,glycan array binding signal (z-score),[6],-0.389
same,glycan array binding signal (z-score),[7],-0.826
same,glycan array binding signal (z-score),[8],-0.692
same,glycan array binding signal (z-score),Fuc(a1-4)GlcNAc,0.442
same,glycan array binding signal (z-score),[9],0.723
same,glycan array binding signal (z-score),[10],0.122
same,glycan array binding signal (z-score),Gal(a1-4)GlcNAc,-0.72
same,glycan array binding signal (z-score),Gal(a1-6)Glc,-0.453
same,glycan array binding signal (z-score),Gal(b1-3)Gal(b1-4)GlcNAc,0.164
same,glycan array binding signal (z-score),[11],-0.241
same,glycan array binding signal (z-score),[12],-0.512
same,glycan array binding signal (z-score),[13],-1.34
same,glycan array binding signal (z-score),[14],-1.05
same,glycan array binding signal (z-score),Gal3S(b1-4)Glc,0.09
same,glycan array binding signal (z-score),Gal6S(b1-4)GlcNAc6S,0.193
same,glycan array binding signal (z-score),GalNAc(b1-3)GalNAc,-0.184
same,glycan array binding signal (z-score),[15],0.79
same,glycan array binding signal (z-score),[16],6.8
same,glycan array binding signal (z-score),[17],3.01
same,glycan array binding signal (z-score),[18],3.49
same,glycan array binding signal (z-score),[19],0.283
same,glycan array binding signal (z-score),GlcNAc(b1-4)GlcNAc,-0.781
same,glycan array binding signal (z-score),[20],7.09
same,glycan array binding signal (z-score),[21],-0.669
same,glycan array binding signal (z-score),[22],-1.08
